hcDAF12 agonist: activates DAF-12 receptor from parasite H. contortus. 1.4% of 370,000 active. HEK293 hcDAF-12 lit1-tk-luc reporter, luminescence; 0% DMSO, 100% Δ7-dafachronic acid. activation, % at 6.8 µM;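 active = activation above the mean of all tested compounds plus 3 SD, cut at about 5.5% in these data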;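 also: 100% = response to 3 µM Δ7-dafachronic acid high control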
DAX1 inh-1: inhibits human nuclear receptor DAX1 | HEK293 Gal4-DAX1 luciferase reporter, luminescence | inhibition, % at 6.75 µM | 0.99% of 340,000 active | P51843 | AID 504766;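 active = inhibition above the mean over all tested compounds plus 3 SD, cut at about 4.2% in these data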;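 also: 0% = DAX1-transfected cells with DMSO and 100% = empty-vector control cells with DMSO; inhibition shows as a rise in luminescence from relieved DAX1 repression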
ssDAF-12 act: S. stercoralis DAF-12 activation, primary screen | activation, % at 6.8 µM | HEK293 ssDAF-12/GRIP1 lit1-tk-luc reporter, luminescence; % of 3 µM dafachronic acid response | 1% of 370,000 active;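 active = activation above the mean over all tested compounds plus 3 SD, cut at about 0.9% in these data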;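 also: 0% = DMSO-only wells and 100% = 3 µM delta7-dafachronic acid wells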
DAX1 inh-2: blocks DAX1 repression of SF-1 activated StAR promoter | HEK293T StAR-luciferase reporter, SF-1/DAX-1 repression relief | inhibition, % at 6.8 µM | 1.1% of 370,000 active;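 active = inhibition above the mean over all tested compounds plus 3 SD, cut at about 3.6% in these data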;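 also: 0% = DAX-1 cells with DMSO and 100% = cells lacking DAX-1 with DMSO; higher inhibition means more luminescence from relief of DAX-1 repression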
hgDAF12 agonist: agonists of H. glycines DAF-12 nuclear receptor | HEK293 GAL4-hgDAF12 UAS-luciferase reporter, agonist luminescence; normalized to butyrate control | activation, % at 6.8 µM | 1.8% of 370,000 active | AID 687014;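 active = activation above a cutoff set at the mean of all screened compounds plus 3 SD, cut at about 10% in these data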;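 also: 0% = DMSO wells and 100% = sodium butyrate wells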
LXR ag: counter-screen for hcDAF-12 agonists: agonists of human LXR-beta | shares compounds with hcDAF12 agonist | HEK293 Gal4-LXR tk-luc reporter, luminescence, 24 h; normalized: DMSO 0%, positive control 100% | activation, % at 6.8 µM | 3,400 tested, under 10 active | AID 743027;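 active = mean percent activation of the reporter above a cutoff set as the average over tested compounds plus their standard deviation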
Target sequence (P55055 whole entry, looked up, the tested form may be a part): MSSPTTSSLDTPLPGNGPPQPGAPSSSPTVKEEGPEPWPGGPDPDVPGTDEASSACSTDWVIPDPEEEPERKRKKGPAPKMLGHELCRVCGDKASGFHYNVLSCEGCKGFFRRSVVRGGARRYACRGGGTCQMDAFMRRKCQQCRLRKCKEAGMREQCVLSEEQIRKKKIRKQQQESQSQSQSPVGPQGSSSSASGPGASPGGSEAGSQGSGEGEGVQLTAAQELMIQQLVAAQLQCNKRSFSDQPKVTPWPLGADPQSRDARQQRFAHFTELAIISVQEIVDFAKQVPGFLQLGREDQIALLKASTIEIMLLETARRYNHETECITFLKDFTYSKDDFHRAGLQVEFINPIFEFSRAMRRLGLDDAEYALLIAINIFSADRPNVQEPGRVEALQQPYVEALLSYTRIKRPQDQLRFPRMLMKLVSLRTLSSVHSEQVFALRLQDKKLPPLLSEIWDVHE
hcDAF12 ag: confirmation of H. contortus DAF-12 agonists; AID 743032; shares compounds with hcDAF12 agonist; activation, % at 6.8 µM; HEK293 hcDAF-12 lit1-tk-luc reporter, luminescence; % of Δ7-dafachronic acid response; 61% of 3,400 active;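 active = mean activation across triplicate tests above the threshold derived from the earlier primary screen, cut at about 5.5% in these data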;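 also: 0% = DMSO only wells and 100% = 3 µM Δ7-dafachronic acid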
* hit, by the source's call. This is a sample that favours compounds with a hit; in the whole collection about 4.1% have one here.

For O=C1NC(c2ccc3c(c2)OCO3)Nc2ccccc21 (stereo unspecified) the results were hcDAF12 agonist 0.6, DAX1 inh-1 0.7, ssDAF-12 act -1.1, DAX1 inh-2 1.0 and hgDAF12 agonist 1.8.
Screening COc1ccc(C[N+]2=C(N)NC3=C(C)Cn4c(=O)n(-c5ccccc5)c(=O)n4C3C2)c(OC)c1 (stereo unspecified) returned hcDAF12 agonist -1.2, ssDAF-12 act -1.1, DAX1 inh-2 -1.6 and hgDAF12 agonist 1.4.
Screening Cc1ccc(/C=N/N2CCN(Cc3ccccc3)CC2)s1 returned hcDAF12 agonist 2.2, DAX1 inh-1 1.9, ssDAF-12 act -0.7, DAX1 inh-2 0.5 and hgDAF12 agonist 2.8.
O=C(NC(=S)Nc1ccc(Br)cn1)c1cccs1 was read as hcDAF12 agonist 12.9*, DAX1 inh-1 6.1*, ssDAF-12 act 2.0*, DAX1 inh-2 2.7, hgDAF12 agonist 14.4*, LXR ag 1.5 and hcDAF12 ag 12.0*.
COCCNC(=O)c1cc2c(-c3ccc(Cl)cc3)nn(C)c2s1 was read as hcDAF12 agonist 6.8*, DAX1 inh-1 0.0, ssDAF-12 act -0.6, DAX1 inh-2 -0.8, hgDAF12 agonist 2.7, LXR ag 0.0 and hcDAF12 ag 3.3.
For Cc1nnc(SCc2nc3ccccc3s2)n1-c1ccccc1 the results were hcDAF12 agonist 7.6*, DAX1 inh-1 2.5, ssDAF-12 act 1.2*, DAX1 inh-2 2.5, hgDAF12 agonist 7.5, LXR ag 0.8 and hcDAF12 ag 9.5*.
Screening O=C(COC(=O)c1n[nH]c2ccccc12)Nc1ccccc1F returned hcDAF12 agonist 6.8*, DAX1 inh-1 2.4, ssDAF-12 act 1.8*, DAX1 inh-2 1.6, hgDAF12 agonist 7.5, LXR ag 0.6 and hcDAF12 ag 8.2*.
C(=N\n1cnnc1)/c1cccs1 was read as hcDAF12 agonist 0.1, DAX1 inh-1 0.8, ssDAF-12 act -1.0, DAX1 inh-2 -0.2 and hgDAF12 agonist -1.4.
C=CCNC(=O)c1cnn(-c2ccccc2)c1-c1ccccc1 was read as hcDAF12 agonist 0.5, DAX1 inh-1 -0.7, ssDAF-12 act -1.4, DAX1 inh-2 -0.1 and hgDAF12 agonist 0.3.
C=CCN1C(=O)[C@@H](CC(=O)NCc2cccc(C(F)(F)F)c2)[C@]2(C(=O)OCC)CCCCC/C=C/12 was read as hcDAF12 agonist 1.4, ssDAF-12 act -1.3, DAX1 inh-2 1.1 and hgDAF12 agonist 1.9.
COC(=O)CC(=O)CSc1nc2c(cc1C#N)CCCCC2 was read as hcDAF12 agonist 10.4*, DAX1 inh-1 1.9, ssDAF-12 act 0.2, DAX1 inh-2 3.1, hgDAF12 agonist 11.3*, LXR ag 0.4 and hcDAF12 ag 4.3.
For COc1ccc(-c2nc3ccccc3c(=O)n2CCOc2ccccc2C)cc1 the results were hcDAF12 agonist 6.6*, DAX1 inh-1 6.9*, ssDAF-12 act 0.0, DAX1 inh-2 -0.2, hgDAF12 agonist 2.6, LXR ag -0.3 and hcDAF12 ag 1.6.
For Brc1cccc(-c2nnc(-c3ccccc3)o2)c1 the results were hcDAF12 agonist 10.9*, DAX1 inh-1 3.6, ssDAF-12 act 1.6*, DAX1 inh-2 3.9*, hgDAF12 agonist 10.4*, LXR ag 1.7 and hcDAF12 ag 11.2*.
CC(=O)c1cc(-c2ccccc2-c2ccccc2)c(=O)n2c1CCC2 was read as hcDAF12 agonist -1.3, ssDAF-12 act -1.8, DAX1 inh-2 0.1 and hgDAF12 agonist -1.3.
`O=C(COC(=O)c1ccc(F)cc1Cl)NC1CCCCCCC1` gave hcDAF12 agonist 0.0, DAX1 inh-1 0.6, ssDAF-12 act -0.7, DAX1 inh-2 -0.6 and hgDAF12 agonist 1.0.
`O=c1c(-c2c(O)cc(O)c3c(=O)cc(-c4ccc(O)cc4)oc23)c(-c2ccc(O)cc2)oc2cc(O)cc(O)c12` gave hcDAF12 agonist -2.3, DAX1 inh-1 2.3, ssDAF-12 act -1.1, DAX1 inh-2 -0.7 and hgDAF12 agonist -3.4.
`COc1cccc(NC(=O)c2cc3ccccc3o/c2=N\O)c1` gave hcDAF12 agonist 7.5*, DAX1 inh-1 -3.5, ssDAF-12 act 1.1*, DAX1 inh-2 1.8, hgDAF12 agonist 12.3*, LXR ag 1.8 and hcDAF12 ag 10.7*.
For COC(=O)C(NC=O)C(O)(Cc1ccccc1)C(F)(F)F (stereo unspecified) the results were hcDAF12 agonist 9.7*, DAX1 inh-1 0.5, ssDAF-12 act 0.7, DAX1 inh-2 0.6, hgDAF12 agonist 5.3, LXR ag 0.3 and hcDAF12 ag 5.6.
For Cc1onc(-c2c(Cl)cccc2Cl)c1NC(=O)N1CCSCC1 the results were hcDAF12 agonist 8.0*, DAX1 inh-1 4.2*, ssDAF-12 act 1.8*, DAX1 inh-2 3.5, hgDAF12 agonist 10.6*, LXR ag -0.2 and hcDAF12 ag 0.3.
O=C(Nc1nnc(-c2ccccc2Cl)o1)c1nc2ccccc2s1 was read as hcDAF12 agonist 8.8*, DAX1 inh-1 0.6, ssDAF-12 act 1.2*, DAX1 inh-2 0.6, hgDAF12 agonist 6.2, LXR ag -0.3 and hcDAF12 ag 4.8.
`O=C1c2ccccc2CC1Sc1nnc(-c2ccccn2)o1` (stereo unspecified) gave hcDAF12 agonist 6.7*, DAX1 inh-1 -0.7, ssDAF-12 act 0.5, DAX1 inh-2 0.5, hgDAF12 agonist 6.6, LXR ag 0.1 and hcDAF12 ag 4.6.
`Cc1ccc(-c2cc(C(F)F)n3ncc(C(=O)N4CCCc5ccccc54)c3n2)cc1` gave hcDAF12 agonist 6.6*, DAX1 inh-1 1.4, ssDAF-12 act -0.8, DAX1 inh-2 0.2, hgDAF12 agonist 0.4, LXR ag -0.4 and hcDAF12 ag -0.9.
`O=C(OCCCCSc1nnc(-c2cccc3ccccc23)o1)c1ccc(F)cc1` gave hcDAF12 agonist -0.8, ssDAF-12 act -0.9 and hgDAF12 agonist 0.0.
Screening Cc1ccc(NCc2nc3ccccc3n2C)cc1C returned hcDAF12 agonist 13.0*, DAX1 inh-1 3.3, ssDAF-12 act 1.7*, DAX1 inh-2 3.1, hgDAF12 agonist 13.2*, LXR ag 1.0 and hcDAF12 ag 8.2*.
Screening C/C(CC(=O)Nc1cc(C)cc(C)c1)=N\NC(=O)c1ccccn1 returned hcDAF12 agonist 7.4*, DAX1 inh-1 1.5, ssDAF-12 act 0.4, DAX1 inh-2 3.0, hgDAF12 agonist 11.0*, LXR ag 0.0 and hcDAF12 ag 0.3.
CN(C)/C=C/C(=O)/C=C/c1ccc(Cl)cc1 was read as hcDAF12 agonist -0.6, DAX1 inh-1 -0.1, ssDAF-12 act -1.4, DAX1 inh-2 0.1 and hgDAF12 agonist -4.7.
`O=C(Nc1ccccc1SC(=O)c1ccccc1)c1ccccc1` gave hcDAF12 agonist 7.8*, DAX1 inh-1 4.4*, ssDAF-12 act 1.8*, DAX1 inh-2 1.0, hgDAF12 agonist 7.3, LXR ag 0.4 and hcDAF12 ag 9.9*.

Screening data deposited in PubChem BioAssay by The Scripps Research Institute Molecular Screening Center.
